# A selection: hits, their analogues and other compounds. The true share with any hit is near 7.4%.
# NPC1 prom act: qHTS Assay for NPC1 Promoter Activators. Huh7 NPC1 promoter luciferase reporter, 24 h. Potency, µM (titrated, usually from 9.22 µM), for inactives: at the top dose activation, usual class: activators. actives 2.4% (n = 320,000). AID 485313, 2010; also: % of control where 0% means no effect; nearly all actives have a fitted effect of over 60% in size
#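 Huh7 cells stably carrying NPC1 promoter–luciferase, plated in Opti-MEM with 10% FBS for 2 h, were exposed to compound in DMSO for 24 h at 37 °C; luciferase reagent was added for 10 min and luminescence read.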
# KinaseGlo FLuc: Counterscreen for Luciferase (Kinase-Glo TM) Inhibition; actives 0.28% (n = 200,000); Kinase-Glo luciferase, ATP luminescence, 8 min; AID 1379, 2008; Potency, µM (series often up to 38.3 µM), for the others: at the top dose activity change, negative = inhibition, usual class: inhibitors; Luciferin 4-monooxygenase (Photuris pensylvanica), Q27757; also: % is scaled to controls: 0 for no effect and ±100 for the full control effect; nearly all actives have a fitted effect of over 60% in size
#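 Kinase-Glo luciferase light output from ATP and luciferin was measured with 10 uM ATP, within the enzyme's linear range. Buffer: 50 mM imidazole pH 7.2, 50 mM KCl, 7 mM MgCl2, 0.01% Tween 20, 0.05% BSA; luminescence read after 8 min at ambient temperature.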
# FLuc counter: qHTS profiling assay for firefly luciferase inhibitor/activator using purifed enzyme and Km concentrations of substrates (counterscreen for miR-21 project) | Potency, µM (titrated, usually from 57.5 µM), for inactives: at the top dose activity change, negative = inhibition, usual class: inhibitors | actives 6.9% (n = 360,000) | Luciferin 4-monooxygenase (Photinus pyralis), P08659 | purified FLuc, Km substrates, luminescence inhibition;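 also: plate controls were vehicle for no effect and reference inhibitor for full effect; nearly all actives have a fitted effect of over 55% in size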
# Target sequence (P08659 whole entry, looked up): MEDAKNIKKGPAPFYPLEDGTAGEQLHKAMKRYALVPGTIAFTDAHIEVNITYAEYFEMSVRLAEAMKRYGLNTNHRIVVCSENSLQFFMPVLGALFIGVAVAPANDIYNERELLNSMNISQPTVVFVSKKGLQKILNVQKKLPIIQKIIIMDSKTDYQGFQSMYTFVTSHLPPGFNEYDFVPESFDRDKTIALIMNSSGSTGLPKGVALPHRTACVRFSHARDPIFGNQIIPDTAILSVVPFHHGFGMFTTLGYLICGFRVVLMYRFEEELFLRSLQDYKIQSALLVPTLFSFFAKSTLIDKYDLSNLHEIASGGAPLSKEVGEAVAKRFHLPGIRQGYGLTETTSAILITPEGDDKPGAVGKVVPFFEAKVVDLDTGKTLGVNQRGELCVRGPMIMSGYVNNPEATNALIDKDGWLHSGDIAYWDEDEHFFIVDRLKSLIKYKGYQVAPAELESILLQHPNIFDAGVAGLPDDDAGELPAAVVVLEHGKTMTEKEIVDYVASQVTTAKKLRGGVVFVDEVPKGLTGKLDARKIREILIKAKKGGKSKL
#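 Purified P. pyralis luciferase (10nM final) with 10uM D-luciferin and 10uM ATP (Km levels) in 50mM Tris acetate pH 7.5, 10mM Mg acetate, 0.01% Tween-20, 0.05% BSA; qHTS 6-point titration, ~60 µM downward; luminescence read.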
# SMN2 splice up: qHTS Assay for Enhancers of SMN2 Splice Variant Expression; actives 2.8% (n = 210,000); HEK293 SMN2-luciferase splicing reporter, luminescence, 30-36 h; Potency, µM (top dose mostly 46.1 µM), for the others: at the highest dose activity change, positive = activation, most hits filed as activators; also: % of control where 0% means no effect; nearly all actives have a fitted effect of over 55% in size
#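 qHTS luciferase splicing reporter: luminescence rises when SMN2 exon 7 is included in transfected HEK293 cells. Compound exposure lasted 30-36 h at 37C, with 4.5 mM final sodium butyrate as control, followed by a ONE-Glo read.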
# ELG1 genotox: qHTS screen for small molecules that induce genotoxicity in human embryonic kidney (HEK293T) cells expressing luciferase-tagged ELG1; actives 1.3% (n = 330,000); Potency, µM (top dose mostly 46 µM), without a hit: at the highest dose activity change, positive = activation, usual class: activators; HEK293T ELG1-luciferase reporter, luminescence, 16 h; also: % of control where 0% means no effect; nearly all actives have a fitted effect of over 60% in size
#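 Luminescence read-out: rising ELG1-luciferase signal, reflecting elevated ELG1 protein under genetic stress, flags genotoxic compounds. Cells were treated for 16 hr at 37 °C before ONE-Glo detection.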
# Rab9 prom act: qHTS Assay for Rab9 Promoter Activators | Huh7 Rab9 promoter-luciferase reporter, luminescence, 24 h | Potency, µM (highest dose often 9.22 µM), for inactives: at the highest dose activation, negative = inhibition, usual class: activators | actives 2.8% (n = 320,000); also: % of control where 0% means no effect; nearly all actives have a fitted effect of over 60% in size
#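 Luciferase signal after 10 min detection reagent at ambient indicates Rab9 promoter upregulation; stably transfected Huh7 cells were treated 24 h with compound in DMSO at 37 °C, 5% CO2.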
# * = called active by the depositor; ? = inconclusive; nt = no result given; [ ] = remark or other dose. Calls follow the shape of the dose curve; as a rule, active = well fitted curve in the direction sought with a large enough effect; inconclusive = small, poorly fitted or top-dose-only effect, or another doubt; inactive = no such curve, though single readings can be large; an effect the other way counts as inactive or inconclusive. Potency is read from the fitted curve at half-maximal effect.
SMILES,NPC1 prom act,KinaseGlo FLuc,FLuc counter,SMN2 splice up,ELG1 genotox,Rab9 prom act
O=C(Nc1ccc(Br)cc1)N1CCCCCC1,?,nt,11µM*,nt,?,2.2µM*
COC(=O)c1sc(NC(=O)Cc2cccs2)nc1C,13%,-3%,?,?,21µM*,27%
Nc1[nH]n2c(=O)cc(-c3ccccc3)nc2c1N=Nc1ccc2c(c1)OCO2,-6%,-7%,5.4µM*,nt,-2%,-8%
O=C(Nc1cnc2ccccc2c1)c1ccncc1,1.8µM*,?,12µM*,21%,2.3µM*,3.2µM*
Oc1ccc(Cl)cc1C1=Nc2ccccc2N=C(c2ccccc2)C1,nt,nt,-1%,29%,nt,nt
Nc1ccccc1NC(=O)c1ccccc1N,11%,-5%,-23%,-3%,1%,17%
O=C(OCc1ccc(C(=O)c2ccccc2)cc1)c1cccc(-c2nnc(-c3ccccc3)o2)c1,?,-4%,11µM*,?,?,1.1µM*
O=C(N/N=C/C(Br)=C\c1ccccc1)c1n[nH]c2c1CCC2,?,7%,2.4µM*,13µM*,2.3µM*,20%
CCCn1c(C)nc2c(NCCCCN(C)C)nc(C)nc21,nt,-4%,nt,0%,nt,nt
O=C(Nc1ccc2c(c1)OCO2)c1cnc(Cl)c(Cl)c1,?,nt,7.6µM*,nt,17%,3.5µM*
NC(=O)c1sc2nc3c(cc2c1N)CCC3,?,-10%,?,?,-8%,?
O=Cc1c[nH]c2cccc(OCc3ccccc3)c12,17%,nt,11µM*,nt,11%,30%
CC(NC(=O)C(=O)NN=C1CCCCCCC1)c1ccccc1 (stereo not given),-2%,-2%,2%,-5%,2%,7%
Cc1cccc(NC(=O)c2n[nH]c([N+](=O)[O-])c2Br)c1C,0.79µM*,1%,3.8µM*,10µM*,?,1µM*
O=C(CSc1ncc(S(=O)(=O)c2ccc(Br)cc2)c(=O)[nH]1)NCc1ccccc1Cl,nt,nt,9.5µM*,-3%,nt,nt
CCCn1c(/C=C/c2ccco2)nc2ccccc21,20%,-11%,12µM*,14µM*,1%,19%
CC(Nc1nc(-c2ccc3c(c2)NC(=O)CO3)cs1)c1ccccc1 (stereo not given),21%,1%,?,-13%,-8%,12%
CCOC(=O)CN1C(=O)S/C(=C/c2cc(C)n(-c3ccccn3)c2C)C1=O,?,0%,6µM*,-6%,17%,4µM*
CCOC(=O)c1sc(=NC(=O)COc2ccccc2)n(C)c1C,?,2%,?,?,?,3.2µM*
C/C(=N\Nc1cccc2cccnc12)c1ccc(N)cc1,2.8µM*,0%,4.3µM*,11µM*,?,2.2µM*
COc1ccc(C(=O)COC(=O)c2n[nH]c3ccccc23)c(OC)c1,3.2µM*,nt,6µM*,nt,15%,3.5µM*
Cc1ccc(N2CCN(C(=O)c3cn(C)c4ccc(S(=O)(=O)N5CCCC5)cc4c3=O)CC2C)cc1 (stereo not given),nt,nt,0%,-7%,nt,nt
CCOC(=O)N/N=C\c1ccc([N+](=O)[O-])s1,3%,2%,-9%,-33%,-15%,19%
CS(=O)(=O)c1ccc2nc(NC(=O)CC3CCCC3)sc2c1,13%,-9%,?,2%,0%,21%
O=C(COC(=O)c1cccc(O)c1)c1ccccc1,0%,nt,?,nt,?,20%
Cc1ccsc1/C=N/NC(=O)CO,0%,-1%,-2%,5%,5%,-10%
COc1cc(S(=O)(=O)NCCc2c(C)[nH]c3ccccc23)c(C)cc1C,nt,nt,1%,-4%,nt,nt
